Shown are actives, neighbours in structure and some others; about 3.2% of the full set was active somewhere.
AmpC no deterg: qHTS Inhibitors of AmpC Beta-Lactamase (assay without detergent); AmpC nitrocefin hydrolysis, absorbance 480 nm, 0.0001% Triton; Potency, µM (highest dose often 57.1 µM), actives largely listed as inhibitors; AID 485341, 2010; hit rate 0.52% among 330,000; P00811; further: nearly all actives have a fitted effect of over 20% in size
Target sequence (P00811 whole entry, looked up): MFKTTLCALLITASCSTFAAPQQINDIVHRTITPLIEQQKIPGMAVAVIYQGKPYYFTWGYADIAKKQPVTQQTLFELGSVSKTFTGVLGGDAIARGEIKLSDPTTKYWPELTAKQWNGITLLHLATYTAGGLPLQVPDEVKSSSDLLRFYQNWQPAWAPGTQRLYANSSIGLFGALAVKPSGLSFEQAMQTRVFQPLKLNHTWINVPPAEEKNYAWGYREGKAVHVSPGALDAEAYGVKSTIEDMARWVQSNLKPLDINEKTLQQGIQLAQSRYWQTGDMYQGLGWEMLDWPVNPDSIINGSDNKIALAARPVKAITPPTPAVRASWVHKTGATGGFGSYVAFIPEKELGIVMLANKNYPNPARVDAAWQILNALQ
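AmpC (5.3 nM in the dispensed reagent) in 20 mM phosphate pH 7.0 with 0.01% (detergent screen) or 0.0001% Triton X-100 was preincubated with compounds for 15 min at room temperature. Nitrocefin was then added from an 800 uM solution, and hydrolysis was followed at 480 nm.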
Sm TGR block: qHTS Assay for the Inhibitors of Schistosoma Mansoni Peroxiredoxins | Schistosoma mansoni thioredoxin glutathione reductase (TGR), Q962Y6 | purified TGR, DTNB reduction, TNB absorbance 405 nm | Potency, µM (titrated, usually from 114 µM), actives largely listed as inhibitors | hit rate 3% among 360,000 | AID 485364, 2010; further: nearly all actives have a fitted effect of over 60% in size
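Kinetic colorimetric format: TGR-catalysed, NADPH-driven DTNB reduction monitored via TNB absorbance. Enzyme dispensed at 20 nM; compound exposure 15 min at room temperature before reaction start.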
RE007 growth inh: qHTS Assay for Inhibitors of the HIV-1 protein Vpr; S. pombe RE007 Vpr strain, BacTiter-Glo ATP luminescence, 24 h; Potency, µM (series often up to 92.2 µM), usual class: inhibitors; hit rate 0.21% among 360,000; AID 651644, 2012; active means well fitted falling curve with a large enough effect; inconclusive means small, poorly fitted or top-dose-only effect; inactive means no such curve, though single readings can be large or run the other way; further: nearly all actives have a fitted effect of over 50% in size
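Fission yeast strain RE007, carrying one chromosomally integrated HIV-1 vpr copy, was seeded at OD 0.01 in PMG+AL medium with 23 nL pinned compound. After 24 h at 30 °C and 99% humidity, viability was read by BacTiter-Glo luminescence.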
AMA1 RON2 block: qHTS for Inhibitors of AMA1-RON; Towards Development of Antimalarial Drug Lead: Primary Screen. AlphaScreen AMA1-biotinylated RON2 peptide binding. Potency, µM (titrated, usually from 58.2 µM), most hits filed as inhibitors. hit rate 0.2% among 360,000. AID 720542, 2013; further: nearly all actives have a fitted effect of over 45% in size
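AMA1 (3D7) with his tag at 25 nM final met compounds first, then biotinylated RON2 peptide at 25 nM; detection used donor plus acceptor beads, 10 µg/mL apiece, read by AlphaScreen after 30 min at room temperature.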
AmpC detergent: qHTS Inhibitors of AmpC Beta-Lactamase (assay with detergent); P00811; AmpC hydrolysis of nitrocefin, absorbance 480 nm, 0.01% Triton; Potency, µM (top dose mostly 114 µM), actives largely listed as inhibitors; hit rate 0.041% among 370,000; AID 485294, 2010; further: nearly all actives have a fitted effect of over 25% in size
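20 mM phosphate pH 7.0 + 0.01% (detergent screen) or 0.0001% Triton X-100; 5.3 nM AmpC reagent; cpd preinc 15 min RT; nitrocefin (800 uM stock) to start; A480 q20 s × 4 min; Activity was normalised to no-enzyme and no-compound control wells.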
A number is an active result; i = inactive; ? = inconclusive; nt = no result shown; [ ] = dose if it differs, or a comment. Unless noted, the call rests on the fitted dose curve; in most records, active means well fitted curve in the direction sought with a large enough effect; inconclusive means small, poorly fitted or top-dose-only effect, or another doubt; inactive means no such curve, though single readings can be large; an effect the other way counts as inactive or inconclusive.

SMILES	AmpC no deterg	Sm TGR block	RE007 growth inh	AMA1 RON2 block	AmpC detergent
Cn1c(=O)c2c(-c3ccccc3)n(N3CCOCC3)cc2n(C)c1=O	i	i	i	i	?
Cc1ccc(C)c(/C=C/C(=O)c2ccccc(=O)c2O)c1	i	13µM	?	i	i
O=C(NC(=S)NCCc1ccccc1)c1ccccc1	i	18µM	i	i	?
COC(=O)C1=C(C)NC(=O)/C1=C\c1cc(C)n(-c2cc(C)cc(C)c2)c1C	i	?	10µM	?	i
CC(C)N=c1scc(-c2cccs2)n1/N=C/c1ccc(O)c(O)c1O	i	20µM	?	i[11.6 µM]	i
O=C(CCNC(=O)c1ccc(Cl)cc1)NCCCN1CCOCC1	i	i	i	i	?
CO/N=C(/COc1ccc(F)cc1)c1ccc(OC)cc1	i	25µM	i	i	i
CC(=O)c1ccc(S(=O)(=O)NCCCC(=O)N(C)Cc2ccc3c(c2)OCO3)cc1	i	16µM	i	i	i
Cc1ccccc1CN1CCNC(=O)C1CC(=O)O (centres undefined)	i	25µM	i	i	i
Cc1cc(C)cc(N2C(=O)NC(=O)/C(=C\c3cc(C)n(C)c3C)C2=O)c1	i	nt	i	i	i
Cn1c(N)c(C(=O)COC(=O)c2cc(-c3ccco3)nc3ccccc23)c(=O)n(C)c1=O	i	8.9µM	i	?	?
COc1ccc(-n2c(CNc3ccc(C)cc3)nnc2SCc2ccccc2)cc1	i	i	nt	i	i
COC(=O)C1CCCCN1C(=O)CCc1nnc(CCc2c[nH]c3ccccc23)o1 (centres undefined)	i	i	i	i	i
COC(=O)[C@@H]1[C@@H](C(=O)OC)C2(c3ccccc3-c3ccccc32)N(c2ccc(Cl)cc2)N1C#N	i	2.8µM	i	i	?
CC(=O)N1N=C(c2ccco2)CC1c1ccco1 (centres undefined)	i	i	i	i	?
COc1ccc(-c2noc(CN3CCN(c4cccc(Cl)c4)CC3)n2)cc1	nt	i	nt	nt	i
CC(=O)N1CCc2cc(Br)cc(S(=O)(=O)CCC(=O)N3CCN(c4ccc(F)cc4)CC3)c21	nt	?	nt	nt	i
Cc1ccc(CNC(=O)c2ccc3c(c2)nc(C)n3-c2cccc(F)c2)cc1	nt	i	nt	nt	i
O=C(N/N=C/c1ccc(-c2ccc([N+](=O)[O-])cc2)o1)C(O)c1ccccc1 (centres undefined)	i	i	i	i	i
COc1ccc(S(=O)(=O)c2c(C)c(NS(=O)(=O)c3ccccc3)cc(C)c2O)cc1	i	i	i	i	i
C1=C(c2ccccc2)CCN(c2ncnc3nc[nH]c23)C1	?	50µM	i	i	?
O=[N+]([O-])c1ccc(/C=N/n2cnc3ccccc32)s1	i	i	10µM	i	i
COc1ccc2ccc(O)c(CN(C)CC(=O)Nc3ccccc3C(F)(F)F)c2c1	i	1.8µM	i	i	i
CC(=O)N1CCc2[nH]c3ccc(C)cc3c2C1	i	i	i	i	?
COc1cc(/C=C/C(=O)O)cc(S(=O)(=O)N(C)CCO)c1OC	i	i	i	i	i
SMILES	AmpC no deterg	Sm TGR block	RE007 growth inh	AMA1 RON2 block	AmpC detergent
CCCc1ccc(C#N)c(SC2CC(=O)N(c3ccc(OC)cc3)C2=O)n1 (centres undefined)	i	?	i	i	i
Cc1ccc(/C=C2/SC(=S)N(C3CCCCC3)C2=O)o1	i	45µM	i	i	i
Cc1scc(CN2CCN(c3ccccc3F)CC2)c1C	nt	i	nt	nt	i
Cc1nc2ccc(NC(=S)N3CCCC3)cc2nc1C	i	i	i	i	i
COc1cccc(N2CCN(C(=O)c3cc4c(=O)n(Cc5ccco5)ccc4nc3C)CC2)c1	nt	10µM	nt	nt	i
Cc1ccc(S(=O)(=O)C(CNC(=O)C(=O)NCCc2ccc(Cl)cc2)c2ccco2)cc1 (centres undefined)	nt	?	nt	nt	i

Compound activity deposited in PubChem by National Center for Advancing Translational Sciences (NCATS).
